For 70 molecules, outcome results are on record in PubChem BioAssay AID624136 (Broad Institute, 2012).

About 75 (0.4%) of roughly 17,000 compounds were called active.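 The calls were made as follows: active = compounds whose four printed spots each glow above background more than chance allows, each with a p-value under 7%; inactive = the rest.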 The sample as a whole holds a higher share of actives than the screen did.

For this assay, the system named is mutant tumor protein p53 (GST-tagged), Homo sapiens. The assay can be described thus: binders of human mutant p53, primary screen, biochemical, small molecule microarray, anti-GST fluorescence (AID 624136). The note with it: small molecule microarray binding.
In the case of `Cc1ccccc1-c1nnc(SCC(=O)Nc2ccc(S(N)(=O)=O)cc2)n1C`, the result was inactive. `CC(C)(C)c1cn2c3ccccc3nc2n1CCN1CCOCC1`: the molecule was classed as inactive. `CNC[C@H]1Oc2ccc(NS(=O)(=O)c3ccccc3)cc2CC(=O)N([C@H](C)CO)C[C@@H]1C`: the molecule was called inactive. `CC(C)NC(=O)Nc1ccc2c(c1)C(=O)N([C@@H](C)CO)C[C@@H](C)[C@H](CN(C)C)OCCCC[C@H](C)O2`: the molecule was classed as inactive. Under `NC(CC(=O)Nc1ccc(Cl)cc1)C(=O)O` (stereo not given) stands “inactive”; under `C[C@@H]1CN([C@@H](C)CO)C(=O)c2cccc(NC(=O)c3ccncc3)c2O[C@@H]1CN(C)CC1CC1`, “inactive”; under `C[C@@H]1CN([C@@H](C)CO)C(=O)c2cccc(NS(=O)(=O)c3cn(C)cn3)c2O[C@@H]1CN(C)Cc1ccc(Cl)c(Cl)c1`, “inactive”. On to `COc1ccc(CN(C)C[C@H]2Oc3c(NC(=O)C4CCCCC4)cccc3C(=O)N([C@@H](C)CO)C[C@H]2C)cc1`, for which the molecule was called inactive. Under `CC(=O)Nc1ccc(NC(=O)CN(c2ccc(I)cc2)S(C)(=O)=O)cc1` stands “inactive”. Under `CN(CCc1ccccn1)S(=O)(=O)c1ccc2c3c(cccc13)C(=O)N2` stands “inactive”; under `CNC[C@@H]1OCCCC[C@@H](C)Oc2ccc(NS(C)(=O)=O)cc2C(=O)N([C@H](C)CO)C[C@@H]1C`, “inactive”.

With `CCN1CCOC(CC(=O)Nc2ccc3c(c2)OCCO3)C1=O` (stereo not given), the molecule was classed as inactive. Take `C[C@@H]1CN([C@H](C)CO)C(=O)c2cc(NC(=O)Cn3cnnn3)ccc2O[C@@H]1CN(C)CC1CC1`: the call was inactive. As to `C[C@@H]1CN([C@@H](C)CO)C(=O)c2cc(NS(=O)(=O)c3ccccc3)ccc2O[C@@H](C)CCCCO[C@@H]1CN(C)S(=O)(=O)c1cccs1`, the molecule was called inactive. For the molecule `O=C(Cn1cnc([N+](=O)[O-])n1)Nc1c(Cl)cccc1Cl`, the outcome was inactive. With `COc1ccc(CN(C)C[C@H]2Oc3c(NS(=O)(=O)c4ccc(Cl)cc4)cccc3C(=O)N([C@H](C)CO)C[C@H]2C)cc1`, the outcome was inactive. Consider `Cn1c(COc2ccccc2)nnc1SCc1nc2ccccc2c(=O)[nH]1`, for which the result was inactive. As for `Cc1noc(C)c1NC(=O)N(C)C[C@H]1Oc2c(NC(=O)c3nc4ccccc4s3)cccc2C(=O)N([C@@H](C)CO)C[C@@H]1C`, the outcome was inactive.

For the molecule `COc1ccc(CN(C)C[C@H]2Oc3c(NC(=O)NC4CCCCC4)cccc3C(=O)N([C@@H](C)CO)C[C@@H]2C)cc1`, the outcome was inactive. Consider `Cc1noc(C)c1NC(=O)N(C)C[C@@H]1OCCCC[C@@H](C)Oc2ccc(NC(=O)C3CCCCC3)cc2C(=O)N([C@H](C)CO)C[C@@H]1C`, for which the outcome was inactive. In the case of `CC1(C)C[C@H](O)C[C@@]2(C)[C@H]1[C@H](O)C=C1COC(=O)[C@@]12O` it was “inactive”; in that of `Cc1cc(C(=O)Nc2cccc3c2O[C@@H](CN(C)C(=O)Nc2ccc(F)cc2)[C@H](C)CN([C@@H](C)CO)C3=O)n(C)n1`, “inactive”; in that of `C[C@@H]1CC[C@]2(C(=O)O)CC[C@]3(C)C(=CCC4[C@@]5(C)CC[C@H](O)[C@](C)(C(=O)O)C5CC[C@]43C)C2[C@]1(C)O` (stereo not given in full), “inactive”.

Consider `C[C@@H]1CN([C@@H](C)CO)C(=O)Cc2cc(NS(C)(=O)=O)ccc2O[C@@H]1CN(C)Cc1ccc2c(c1)OCO2`, for which the call was inactive. Consider `CC(C)NC(=O)Nc1ccc2c(c1)C(=O)N([C@H](C)CO)C[C@@H](C)[C@@H](CN(C)S(=O)(=O)c1cccs1)OCCCC[C@@H](C)O2`, for which the call was inactive.

As to `CCC(=O)Nc1cccc(NC(=O)COc2ccc(Br)cc2)c1`, the molecule was called inactive. In the case of `C[C@@H]1CCCCO[C@H](CN(C)C(=O)c2ccccc2)[C@H](C)CN([C@@H](C)CO)C(=O)c2cc(NC(=O)Nc3ccc4c(c3)OCO4)ccc2O1` it was “inactive”; in that of `C[C@H]1CN([C@@H](C)CO)C(=O)c2cccc(NC(=O)C3CCOCC3)c2O[C@@H]1CN(C)C(=O)Nc1cccc2ccccc12`, “inactive”; in that of `Cc1ccc(-c2cc(C(F)(F)F)n3nc(C(=O)NCCN4CCOCC4)c(Cl)c3n2)cc1`, “inactive”. As for `C[C@@H]1CN([C@@H](C)CO)C(=O)Cc2cc(NS(C)(=O)=O)ccc2O[C@H]1CN(C)C(=O)Nc1ccccc1`, the call was inactive. On to `Cc1noc(C)c1NC(=O)N(C)C[C@H]1OCc2cn(nn2)CCCC(=O)N([C@@H](C)CO)C[C@H]1C`, for which the molecule was called inactive. On to `C[C@H]1CN([C@@H](C)CO)C(=O)c2cc(NC(=O)Nc3ccccc3)ccc2O[C@@H]1CN(C)C(=O)Nc1ccccc1`, for which the outcome was inactive. For the molecule `COc1ccc(S(=O)(=O)N(C)C[C@@H]2Oc3ccc(NC(=O)CCC(F)(F)F)cc3C(=O)N([C@@H](C)CO)C[C@@H]2C)cc1`, the call was inactive.

Consider `C[C@H](CO)N1C[C@H](C)[C@@H](CN(C)CC2CCCCC2)Oc2ccc(NC(=O)Cn3cnnn3)cc2CC1=O`, for which the molecule was classed as inactive. As to `O=C1O[C@@H](c2ccccc2)[C@@H](c2ccccc2)N2[C@@H](c3ccccc3OCCO)[C@]3(C(=O)Nc4ccc(C#CC5(O)CCCCCC5)cc43)[C@@H](C(=O)N3CCCCCCC3)[C@H]12`, the result was inactive. Turning to `CC(C)NC(=O)N(C)C[C@H]1OCCCC[C@H](C)Oc2ccc(NC(=O)Nc3ccc(C(F)(F)F)cc3)cc2C(=O)N([C@H](C)CO)C[C@@H]1C`, the molecule was called inactive. On to `C[C@@H]1CCCCO[C@@H](CN(C)Cc2ccc(C(=O)O)cc2)[C@H](C)CN([C@@H](C)CO)C(=O)c2cc(NC(=O)Nc3ccc(C(F)(F)F)cc3)ccc2O1`, for which the outcome was inactive. Under `C[C@@H]1CCCCO[C@@H](CN(C)S(=O)(=O)c2ccccc2)[C@H](C)CN([C@H](C)CO)C(=O)c2cc(NC(=O)CCC(F)(F)F)ccc2O1` stands “inactive”. In the case of `CC(=O)O[C@H]1C[C@@H](OC(C)=O)C(C)(C)C2C[C@@H](O)[C@]3(C)C(CC[C@@]4(C)[C@H](c5ccoc5)OC(=O)C5OC543)[C@]21C` (stereo not given in full) it was “inactive”; in that of `COc1ccc(NC(=O)Nc2ccc3c(c2)C(=O)N([C@H](C)CO)C[C@H](C)[C@@H](CN(C)S(=O)(=O)c2ccc(OC)cc2)OCCCC[C@H](C)O3)cc1`, “inactive”; in that of `O=C(CCc1nc(-c2ccccc2Cl)no1)Nc1ccccc1[N+](=O)[O-]`, “inactive”. For `C[C@@H]1CN([C@@H](C)CO)C(=O)c2cccc(NC(=O)Nc3ccc(C(F)(F)F)cc3)c2O[C@@H]1CN(C)S(=O)(=O)c1cccs1`, the outcome was inactive. `Cn1nnnc1SCC(=O)Nc1cccc(NC(=O)C23CC4CC(CC(C4)C2)C3)c1`: the molecule was called inactive. Take `C[C@@H]1CCCCO[C@H](CN(C)Cc2ccccc2)[C@@H](C)CN([C@H](C)CO)C(=O)c2cc(NS(C)(=O)=O)ccc2O1`: the outcome was inactive. Under `COc1ccc(CN(C)C[C@@H]2Oc3ccc(NC(=O)Nc4ccc(OC)cc4)cc3CC(=O)N([C@H](C)CO)C[C@H]2C)cc1` stands “inactive”; under `C[C@@H]1CN([C@@H](C)CO)C(=O)c2cc(N(C)C)ccc2O[C@@H](C)CCCCO[C@H]1CN(C)Cc1ccncc1`, “inactive”. Consider `C[C@@H]1CN([C@H](C)CO)C(=O)c2cccc(NC(=O)Nc3cccc4ccccc34)c2O[C@@H]1CN(C)C(=O)Nc1ccc(F)cc1`, for which the result was inactive. Turning to `C[C@@H]1CN([C@@H](C)CO)C(=O)Cc2cc(NC(=O)CCN3CCOCC3)ccc2O[C@@H]1CN(C)CC1CC1`, the result was inactive. Regarding `Cc1ccc(C)c(S(=O)(=O)NC(C)C(=O)Nc2ccc(Br)cc2F)c1` (stereo not given), the molecule was classed as inactive. `C[C@@H]1CN([C@@H](C)CO)C(=O)Cc2cc(NC(=O)Nc3ccc4c(c3)OCO4)ccc2O[C@@H]1CN(C)C(=O)Nc1ccc2c(c1)OCO2`: the outcome was inactive.

As to `CC(C)NC(=O)N(C)C[C@@H]1OCCCC[C@@H](C)Oc2ccc(NC(=O)Cc3ccccc3)cc2C(=O)N([C@H](C)CO)C[C@H]1C`, the result was inactive.

For the molecule `CC(=O)Nc1ccc(NC(=O)CN(c2ccccc2Br)S(C)(=O)=O)cc1`, the outcome was inactive. As to `C[C@H](CO)N1C[C@H](C)[C@@H](CN(C)Cc2ccc(Cl)c(Cl)c2)Oc2c(NC(=O)C3CCCCC3)cccc2C1=O`, the molecule was classed as inactive. In the case of `C[C@H]1CN([C@@H](C)CO)C(=O)c2cccc(NC(=O)Nc3ccc(C(F)(F)F)cc3)c2O[C@H]1CN(C)C(=O)NC1CCCCC1` it was “inactive”; in that of `C[C@@H]1CCCCO[C@H](CN(C)C(=O)NC2CCCCC2)[C@H](C)CN([C@@H](C)CO)C(=O)c2cc(NC(=O)C3CCCCC3)ccc2O1`, “inactive”. In the case of `CC(Sc1nnc(N)s1)C(=O)Nc1cccc(Cl)c1` (stereo not given) it was “inactive”; in that of `C[C@@H]1CCCCO[C@H](CN(C)Cc2ccncc2)[C@H](C)CN([C@H](C)CO)C(=O)c2cc(NC(=O)Nc3ccccc3)ccc2O1`, “inactive”; in that of `C[C@@H]1CN([C@@H](C)CO)C(=O)c2cccc(NS(=O)(=O)c3cn(C)cn3)c2O[C@H]1CN(C)Cc1ccc(Cl)c(Cl)c1`, “inactive”. As for `COc1cc(C2OC(c3cc(OC)c(OC)c(OC)c3)C(C)C2C)cc(OC)c1OC` (stereo not given), the result was inactive. On to `CCNc1nc(SCCOc2ccccc2)nc(N(C)C)n1`, for which the molecule was called inactive. As to `C[C@H](CO)N1C[C@H](C)[C@@H](CN(C)C)Oc2ccc(NS(=O)(=O)c3cccs3)cc2C1=O`, the outcome was inactive. In the case of `C[C@@H]1CN([C@H](C)CO)C(=O)CCCn2cc(nn2)CO[C@@H]1CN(C)C(=O)c1ccc2ccn(C)c2c1` it was “inactive”; in that of `COc1ccc(S(=O)(=O)N(C)C[C@H]2OCCCC[C@@H](C)Oc3ccc(NC(=O)CCC(F)(F)F)cc3C(=O)N([C@@H](C)CO)C[C@H]2C)cc1`, “inactive”.

`C[C@H](CO)N1C[C@H](C)[C@@H](CN(C)C(=O)Nc2ccc3c(c2)OCO3)Oc2ccc(NC(=O)NC3CCCCC3)cc2CC1=O`: the result was inactive. For `C[C@@H]1CCCCO[C@H](CN(C)C(=O)Nc2ccccc2)[C@H](C)CN([C@H](C)CO)C(=O)c2cc(N(C)C)ccc2O1`, the result was inactive.

Turning to `Cc1ccc(-c2cn3c4c(sc3n2)CCCC4)cc1`, the molecule was called inactive. For `CC(=O)N[C@@H](C(=O)O[C@H]1CCC(C)(C)[C@@H]2CCC3=C(COC3=O)[C@@]12C)C(C)C`, the result was inactive.

For the molecule `COc1ccc(C#Cc2ccc3c(c2)[C@]2(C(=O)N3)[C@H](C(=O)N3CCCCCCC3)[C@H]3C(=O)O[C@H](c4ccccc4)[C@H](c4ccccc4)N3[C@@H]2c2ccc(O)cc2)cc1`, the molecule was called inactive. Consider `C[C@H](CO)N1C[C@H](C)[C@@H](CN(C)Cc2ccc(C(=O)O)cc2)Oc2ccc(NC(=O)Cn3cnnn3)cc2CC1=O`, for which the result was inactive.

Take `C[C@H](CO)N1C[C@H](C)[C@H](CN(C)C(=O)Nc2ccccc2)Oc2ccc(NC(=O)C3CC3)cc2CC1=O`: the result was inactive.
